# In PubChem BioAssay AID1508601 (ICCB-Longwood Screening Facility, Harvard Medical School, 2020):
# Values joined by “and” are separate entries in the source; they are usually repeats but may differ in a detail not shown here. Equal values may be shown once. Out of some 5,700 compounds screened, about 85 (1%) were called active. The sample holds actives, similar compounds and a random draw of the others, so the mix is not that of the screen. Rule as the data show it: active = p53-positive nuclei above about 36% (passing the limit was not always enough); inactive = the rest.
# Key:
# [1] = nuclear p53 accumulation, HPV+ cells – imaging, p53-positive nuclei imaging, 24 h, 48 h (AID 1508601); settings: 24/48 h
# [2] = target: Cellular tumor antigen p53 (Homo sapiens) (UniProt P04637); test: as above; settings: 24/48 h, stronger effect = higher value
# [3] = measured here: cell number at 24 h, concentration not given here
# [4] = measured here: cell number at 48 h, concentration not given here
# [5] = measured here: p53 positive nuclei at 24 h, concentration not given here
# [6] = measured here: cell number at 24 h, Library stock concentration: 3.33 mM
# [7] = measured here: cell number at 48 h, Library stock concentration: 3.33 mM
# [8] = Library stock concentration: 3.33 mM
# [9] = measured here: p53 positive nuclei at 24 h, Library stock concentration: 3.33 mM
# [10] = measured here: cell number at 24 h, Library stock concentration: 10 mM
# [11] = measured here: cell number at 48 h, Library stock concentration: 10 mM
# [12] = Library stock concentration: 10 mM
# [13] = measured here: p53 positive nuclei at 24 h, Library stock concentration: 10 mM
# [14] = measured here: cell number at 24 h, Library stock concentration: 46 uM
# [15] = measured here: cell number at 24 h, Library stock concentration: 278 uM
# [16] = measured here: cell number at 24 h, Library stock concentration: 1.67 mM
# [17] = measured here: cell number at 48 h, Library stock concentration: 46 uM
# [18] = measured here: cell number at 48 h, Library stock concentration: 278 uM
# [19] = measured here: cell number at 48 h, Library stock concentration: 1.67 mM
# [20] = Library stock concentration: 46 uM
# [21] = Library stock concentration: 278 uM
# [22] = Library stock concentration: 1.67 mM
# [23] = measured here: p53 positive nuclei at 24 h, Library stock concentration: 46 uM
# [24] = measured here: p53 positive nuclei at 24 h, Library stock concentration: 278 uM
# [25] = measured here: p53 positive nuclei at 24 h, Library stock concentration: 1.67 mM
# Sequence of Cellular tumor antigen p53 (Homo sapiens) (P04637 whole entry, looked up): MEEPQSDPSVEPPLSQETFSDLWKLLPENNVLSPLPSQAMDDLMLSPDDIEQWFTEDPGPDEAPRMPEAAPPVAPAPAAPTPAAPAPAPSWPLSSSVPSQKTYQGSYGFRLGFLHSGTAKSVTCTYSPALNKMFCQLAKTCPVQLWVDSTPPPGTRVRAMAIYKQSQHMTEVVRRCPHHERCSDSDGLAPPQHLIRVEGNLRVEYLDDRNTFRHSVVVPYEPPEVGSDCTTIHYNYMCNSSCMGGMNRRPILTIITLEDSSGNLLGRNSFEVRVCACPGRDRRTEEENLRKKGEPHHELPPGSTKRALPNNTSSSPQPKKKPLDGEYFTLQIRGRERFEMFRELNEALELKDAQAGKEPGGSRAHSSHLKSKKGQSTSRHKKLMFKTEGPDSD
structure (smiles),measurement,setting,value
C[C@H]1O[C@@H](O[C@H]2[C@@H](O)C[C@H](O[C@H]3[C@@H](O)C[C@H](O[C@H]4CC[C@]5(C)C6CC[C@]7(C)[C@@H](C8=CC(=O)OC8)CC[C@]7(O)C6CC[C@@H]5C4)O[C@@H]3C)O[C@@H]2C)C[C@H](O)[C@@H]1O (stereo partly drawn),"nuclei count, normalised",[1]; [3],49%
same,"nuclei count, normalised",[1]; [4],31%
same,"p53-positive nuclei, normalised",[2]; concentration not given here,16.9% (inactive)
same,"p53-positive nuclei, normalised",[2]; [5],3.09%
CC(C)OC(=O)CCC/C=C\C[C@@H]1[C@@H](/C=C/[C@@H](O)CCc2ccccc2)[C@H](O)C[C@@H]1O,"nuclei count, normalised",[1]; [3],106%
same,"nuclei count, normalised",[1]; [4],105%
same,"p53-positive nuclei, normalised",[2]; concentration not given here,0.0477% (inactive)
same,"p53-positive nuclei, normalised",[2]; [5],-0.0131%
CCN(CC)C(=O)[C@]1(c2ccccc2)CC1CN (stereo partly drawn),"nuclei count, normalised",[1]; [6],107%
same,"nuclei count, normalised",[1]; [7],99.9%
same,"p53-positive nuclei, normalised",[2]; [8],-0.0572% (inactive)
same,"p53-positive nuclei, normalised",[2]; [9],-0.236%
COc1cccc(CN2CCN(c3ccc4cccc(OC)c4n3)CC2)c1,"nuclei count, normalised",[1]; [3],109%
same,"nuclei count, normalised",[1]; [4],114%
same,"p53-positive nuclei, normalised",[2]; concentration not given here,0.13% (inactive)
same,"p53-positive nuclei, normalised",[2]; [5],0.279%
O=C(O)CCC/C=C\C[C@@H]1[C@@H](/C=C/[C@H](O)CCc2ccccc2)[C@H](O)C[C@@H]1O,"nuclei count, normalised",[1]; [3],107%
same,"nuclei count, normalised",[1]; [4],108%
same,"p53-positive nuclei, normalised",[2]; concentration not given here,-0.104% (inactive)
same,"p53-positive nuclei, normalised",[2]; [5],-0.0183%
O=C(O)CCCC=CCC1C(O)CC(O)C1C=CC(O)COc1cccc(Cl)c1 (stereo not drawn),"nuclei count, normalised","[1]; measured here: cell number at 24 h, Library stock concentration: 80 uM",91.3%
same,"nuclei count, normalised","[1]; measured here: cell number at 24 h, Library stock concentration: 400 uM",83%
same,"nuclei count, normalised","[1]; measured here: cell number at 24 h, Library stock concentration: 2 mM",71%
same,"nuclei count, normalised",[1]; [10],62.6%
same,"nuclei count, normalised","[1]; measured here: cell number at 48 h, Library stock concentration: 80 uM",91.4%
same,"nuclei count, normalised","[1]; measured here: cell number at 48 h, Library stock concentration: 400 uM",86.3%
same,"nuclei count, normalised","[1]; measured here: cell number at 48 h, Library stock concentration: 2 mM",76.4%
same,"nuclei count, normalised",[1]; [11],62.3%
same,"p53-positive nuclei, normalised",[2]; Library stock concentration: 80 uM,-0.163% (inactive)
same,"p53-positive nuclei, normalised",[2]; Library stock concentration: 400 uM,-0.108% (inactive)
same,"p53-positive nuclei, normalised",[2]; Library stock concentration: 2 mM,0.08% (inactive)
same,"p53-positive nuclei, normalised",[2]; [12],0.269% (inactive)
same,"p53-positive nuclei, normalised","[2]; measured here: p53 positive nuclei at 24 h, Library stock concentration: 80 uM",0.18%
same,"p53-positive nuclei, normalised","[2]; measured here: p53 positive nuclei at 24 h, Library stock concentration: 400 uM",0.0351%
same,"p53-positive nuclei, normalised","[2]; measured here: p53 positive nuclei at 24 h, Library stock concentration: 2 mM",0.0627%
same,"p53-positive nuclei, normalised",[2]; [13],-0.0194%
COC1=C2CC(C)CC(OC)C(O)C(C)C=C(C)C(OC(N)=O)C(OC)C=CC=C(C)C(=O)NC(=CC1=O)C2=O (stereo not drawn),"nuclei count, normalised",[1]; [6],40.1%
same,"nuclei count, normalised",[1]; [7],28.1%
same,"p53-positive nuclei, normalised",[2]; [8],-0.0882% (inactive)
same,"p53-positive nuclei, normalised",[2]; [9],-0.356%
CCCCCN=C(N)N/N=C/c1c[nH]c2ccc(OC)cc12,"nuclei count, normalised",[1]; [3],107%
same,"nuclei count, normalised",[1]; [4],112% and 109%
same,"p53-positive nuclei, normalised",[2]; concentration not given here,-0.135% (inactive) and -0.2% (inactive)
same,"p53-positive nuclei, normalised",[2]; [5],0.0257% and -0.191%
CC1C[C@H]2[C@@H]3CCC4=CC(=O)C=C[C@]4(C)[C@@H]3C(=O)C[C@]2(C)[C@]1(O)C(=O)CO (stereo partly drawn),"nuclei count, normalised",[1]; [6],104%
same,"nuclei count, normalised",[1]; [7],88.5%
same,"p53-positive nuclei, normalised",[2]; [8],1.05% (inactive)
same,"p53-positive nuclei, normalised",[2]; [9],1.05%
CN(CCC(Oc1ccc(-c2ccccc2)cc1)c1ccc(F)cc1)CC(=O)O (stereo not drawn),"nuclei count, normalised",[1]; [14],112%
same,"nuclei count, normalised",[1]; [15],111%
same,"nuclei count, normalised",[1]; [16],107%
same,"nuclei count, normalised",[1]; [10],115%
same,"nuclei count, normalised",[1]; [17],109%
same,"nuclei count, normalised",[1]; [18],113%
same,"nuclei count, normalised",[1]; [19],104%
same,"nuclei count, normalised",[1]; [11],110%
same,"p53-positive nuclei, normalised",[2]; [20],-0.199% (inactive)
same,"p53-positive nuclei, normalised",[2]; [21],-0.17% (inactive)
same,"p53-positive nuclei, normalised",[2]; [22],0.114% (inactive)
same,"p53-positive nuclei, normalised",[2]; [12],-0.129% (inactive)
same,"p53-positive nuclei, normalised",[2]; [23],-0.152%
same,"p53-positive nuclei, normalised",[2]; [24],-0.0916%
same,"p53-positive nuclei, normalised",[2]; [25],-0.153%
same,"p53-positive nuclei, normalised",[2]; [13],-0.0944%
O=C1CC(c2ccc([N+](=O)[O-])cc2)=NN1c1ccccc1,"nuclei count, normalised",[1]; [14],114%
same,"nuclei count, normalised",[1]; [15],115%
same,"nuclei count, normalised",[1]; [16],116%
same,"nuclei count, normalised",[1]; [10],117%
same,"nuclei count, normalised",[1]; [17],107%
same,"nuclei count, normalised",[1]; [18],109%
same,"nuclei count, normalised",[1]; [19],110%
same,"nuclei count, normalised",[1]; [11],106%
same,"p53-positive nuclei, normalised",[2]; [20],-0.127% (inactive)
same,"p53-positive nuclei, normalised",[2]; [21],0.0933% (inactive)
same,"p53-positive nuclei, normalised",[2]; [22],-0.137% (inactive)
same,"p53-positive nuclei, normalised",[2]; [12],-0.204% (inactive)
same,"p53-positive nuclei, normalised",[2]; [23],-0.0266%
same,"p53-positive nuclei, normalised",[2]; [24],0.0349%
same,"p53-positive nuclei, normalised",[2]; [25],0.0231%
same,"p53-positive nuclei, normalised",[2]; [13],0.0862%
CC(O)[C@H]1C(=O)N2C(C(=O)OCOC(=O)C(C)(C)C)=C(SC3CN(C4=NCCS4)C3)C(C)[C@@H]12 (stereo partly drawn),"nuclei count, normalised",[1]; [6],106%
same,"nuclei count, normalised",[1]; [7],101%
same,"p53-positive nuclei, normalised",[2]; [8],-0.0394% (inactive)
same,"p53-positive nuclei, normalised",[2]; [9],-0.252%
CC1(C)SC2C(NC(=O)C(NC(=O)N3CCNC3=O)c3ccccc3)C(=O)N2C1C(=O)O (stereo not drawn),"nuclei count, normalised",[1]; [6],118%
same,"nuclei count, normalised",[1]; [7],111%
same,"p53-positive nuclei, normalised",[2]; [8],-0.143% (inactive)
same,"p53-positive nuclei, normalised",[2]; [9],-0.242%
